Assay results as given in the antibiotic and cytotoxicity screens of Wong et al. (2023).
Screen size: about 39,000 compounds; about 3,300 (8.5%) were called active. Many of the other results were omitted from the sample, so actives are more common in it than they were.

What follows are compounds tested on HepG2 (assay: cytotoxicity call (relative viability < 0.9)). Conditions: 10 µM.
`COc1ccc2c3c([nH]c2c1)[C@H](CO)N(C[C@]13CN(C1)S(=O)(=O)c1ccccc1)C(=O)c1cnccn1` was tested, and the cytotoxicity call was “inactive”. For `Cc1noc(C)c1NC(=O)N(C)C[C@@H]1Oc2c(NC(=O)Nc3ccc(C(F)(F)F)cc3)cccc2C(=O)N([C@@H](C)CO)C[C@H]1C`, the cytotoxicity call was “inactive”. `C[C@H](CO)N1C[C@H](C)[C@H](CN(C)Cc2ccc(C(F)(F)F)cc2)Oc2ccc(NS(=O)(=O)c3ccc(Cl)cc3)cc2C1=O` was tested, and the cytotoxicity call was “active”. With `C[C@@H]1CN([C@@H](C)CO)C(=O)Cc2cc(NS(C)(=O)=O)ccc2O[C@H]1CN(C)C(=O)Nc1ccc(C(F)(F)F)cc1` the cytotoxicity call was “inactive”. `O=C(NCCCn1ccnc1)C(=O)NC[C@H]1OCCN1S(=O)(=O)c1ccc(F)cc1` was tested, and the cytotoxicity call was “inactive”. In the case of `COc1cc(CN2CCC(C(=O)N[C@@H](c3ccc(F)cc3)c3ccc4ccccc4n3)CC2)cc(OC)c1`, the cytotoxicity call is reported as “active”. `COc1ccc(S(=O)(=O)Nc2ccc3c(c2)C(=O)N([C@@H](C)CO)C[C@H](C)[C@H](CN(C)Cc2ccc(-c4ccccc4)cc2)O3)cc1` was tested, and the cytotoxicity call was “inactive”. In the case of `C[C@H]1CCCCO[C@@H](CN(C)C(=O)Nc2ccccc2)[C@@H](C)CN([C@@H](C)CO)C(=O)c2cc(NC(=O)Nc3ccccc3)ccc2O1`, the cytotoxicity call is reported as “inactive”. `C[C@H]1CN([C@@H](C)CO)C(=O)c2cccc(NC(=O)Nc3cccc4ccccc34)c2O[C@@H]1CN(C)S(=O)(=O)c1ccc(F)cc1` was tested, and the cytotoxicity call was “active”. For `CCc1nc2ccc(C(=O)NC3CCN(Cc4ccccc4)CC3)cn2c1N(C)CCN1CCOCC1`, the cytotoxicity call was “inactive”. In the case of `C[C@H](CO)N1C[C@H](C)[C@H](CN(C)C(=O)Nc2ccc(F)cc2)Oc2ccc(NC(=O)CCN3CCOCC3)cc2CC1=O`, the cytotoxicity call is reported as “inactive”. In the case of `CCOc1nc(N2CCOCC2)nc(N2CCOCC2)n1`, the cytotoxicity call is reported as “inactive”. With `COc1ccc(S(=O)(=O)N[C@@H]2C=C[C@H](CC(=O)N3CCN(c4ccccc4)CC3)O[C@H]2CO)cc1` the cytotoxicity call was “inactive”. `O=C(C[C@H]1C[C@@H]2c3cc(NC(=O)c4ccc5c(c4)OCO5)ccc3O[C@@H]2[C@H](CO)O1)NCC(F)(F)F` was tested, and the cytotoxicity call was “inactive”. In the case of `C[C@@H]1CN([C@@H](C)CO)C(=O)c2cc(NS(=O)(=O)c3ccc(Cl)cc3)ccc2O[C@@H](C)CCCCO[C@H]1CN(C)Cc1ccccc1`, the cytotoxicity call is reported as “inactive”. `Cn1c(=O)[nH]c2ccccc21` was tested, and the cytotoxicity call was “inactive”. With `C[C@@H]1CN([C@@H](C)CO)C(=O)c2cccc(NS(=O)(=O)c3ccccc3)c2O[C@@H]1CN(C)S(=O)(=O)c1cccs1` the cytotoxicity call was “inactive”. `C[C@H](CO)N1C[C@H](C)[C@H](CN(C)S(=O)(=O)c2ccc(F)cc2)Oc2ccc(NC(=O)Nc3cccc4ccccc34)cc2CC1=O` was tested, and the cytotoxicity call was “active”. In the case of `C[C@H](CO)N1C[C@H](C)[C@H](CN(C)Cc2ccc(Oc3ccccc3)cc2)Oc2ccc(NC(=O)C3CC3)cc2C1=O`, the cytotoxicity call is reported as “inactive”. In the case of `O=C(C[C@@H]1C[C@@H]2c3cc(NC(=O)C4CCOCC4)ccc3O[C@@H]2[C@@H](CO)O1)NCCN1CCCCC1`, the cytotoxicity call is reported as “inactive”. In the case of `Cc1noc(C)c1S(=O)(=O)N(C)C[C@H]1OCCCC[C@@H](C)Oc2ccc(NS(C)(=O)=O)cc2C(=O)N([C@H](C)CO)C[C@@H]1C`, the cytotoxicity call is reported as “inactive”. With `C=CCn1c(N2CCN(c3ccc(OC)cc3)CC2)nc2c1c(=O)n(C)c(=O)n2C` the cytotoxicity call was “inactive”. `C[C@H]1CN([C@@H](C)CO)C(=O)c2cccc(NS(=O)(=O)c3ccc(F)cc3)c2O[C@H]1CN(C)Cc1ccc(-c2ccccc2)cc1` was tested, and the cytotoxicity call was “inactive”. For `COc1ccc(NC(=O)Nc2ccc3c(c2)C(=O)N([C@H](C)CO)C[C@H](C)[C@@H](CN(C)Cc2ccc(Oc4ccccc4)cc2)O3)cc1`, the cytotoxicity call was “active”. With `C[C@H](CO)N1C[C@H](C)[C@@H](CN(C)C(=O)Cc2ccccc2)OCCCC[C@H](C)Oc2ccc(NC(=O)Nc3ccc4c(c3)OCO4)cc2C1=O` the cytotoxicity call was “inactive”. In the case of `COc1ccc(NC(=O)Nc2ccc3c(c2)C(=O)N([C@H](C)CO)C[C@H](C)[C@H](CN(C)Cc2ccncc2)OCCCC[C@H](C)O3)cc1`, the cytotoxicity call is reported as “inactive”. For `Cc1noc(C)c1NC(=O)Nc1cccc2c1O[C@@H](CN(C)Cc1ccc(Oc3ccccc3)cc1)[C@H](C)CN([C@@H](C)CO)C2=O`, the cytotoxicity call was “inactive”. For `Cn1cnc(S(=O)(=O)N2C[C@@H](O)COC[C@H]3O[C@@H](CC(=O)NCc4cc(F)cc(F)c4)CC[C@@H]32)c1`, the cytotoxicity call was “inactive”. In the case of `Cc1noc(C)c1S(=O)(=O)Nc1ccc2c(c1)C(=O)N([C@@H](C)CO)C[C@@H](C)[C@@H](CN(C)C(=O)Nc1cccc3ccccc13)OCCCC[C@H](C)O2`, the cytotoxicity call is reported as “inactive”. `CC1C2CCC3C4CC=C5CC(N(C)C)CCC5(C)C4CCC32CN1C` (stereo not given) was tested, and the cytotoxicity call was “active”. `C[C@@H]1CCCCO[C@@H](CN(C)S(=O)(=O)c2ccc(Cl)cc2)[C@@H](C)CN([C@@H](C)CO)C(=O)c2cc(NC(=O)c3ccccc3)ccc2O1` was tested, and the cytotoxicity call was “inactive”. With `O=C(Nc1ccc([N+](=O)[O-])cc1Cl)c1cc(Cl)ccc1O` the cytotoxicity call was “active”. With `CCCCCCCCCCCCCCCCOP(=O)([O-])OCC[N+](C)(C)C` the cytotoxicity call was “inactive”. For `C[C@H](CO)N1C[C@H](C)[C@H](CN(C)S(=O)(=O)c2cccs2)OCCCC[C@H](C)Oc2ccc(NC(=O)Cc3ccccc3)cc2C1=O`, the cytotoxicity call was “inactive”. For `COc1ccc(CN(C)C[C@@H]2Oc3c(NS(=O)(=O)c4cn(C)cn4)cccc3C(=O)N([C@H](C)CO)C[C@H]2C)cc1`, the cytotoxicity call was “inactive”. `O=C(O)CCCCCCCCCCCC[C@@H]1C=CCC1` was tested, and the cytotoxicity call was “inactive”. In the case of `CN(C)CC#Cc1ccc([C@H]2[C@H](CO)N3C(=O)CN(C(=O)CN(C)C)C[C@@H]23)cc1`, the cytotoxicity call is reported as “inactive”. In the case of `C[C@@H]1CCCCO[C@@H](CN(C)C(=O)C2CCCCC2)[C@H](C)CN([C@@H](C)CO)C(=O)c2cc(NS(=O)(=O)c3ccccc3)ccc2O1`, the cytotoxicity call is reported as “active”. `C[C@@H]1CCCCO[C@H](CN(C)C(=O)NC2CCCCC2)[C@@H](C)CN([C@H](C)CO)C(=O)c2cc(NC(=O)CCCCCC(=O)Nc3ccccc3N)ccc2O1` was tested, and the cytotoxicity call was “inactive”. With `C[C@H]1CN([C@@H](C)CO)C(=O)Cc2cc(NC(=O)Nc3ccc(Cl)c(Cl)c3)ccc2O[C@H]1CN(C)S(=O)(=O)c1ccc(Oc2ccccc2)cc1` the cytotoxicity call was “inactive”. `CO[C@H]1CN(C)C(=O)c2ccc(NC(=O)CC(F)(F)F)cc2OC[C@H](C)N(S(=O)(=O)c2cn(C)cn2)C[C@H]1C` was tested, and the cytotoxicity call was “inactive”. For `CC(C)NC(=O)N(C)C[C@H]1Oc2ccc(NS(=O)(=O)c3cn(C)cn3)cc2CC(=O)N([C@@H](C)CO)C[C@@H]1C`, the cytotoxicity call was “inactive”. `Cc1ccc(S(=O)(=O)N(C)C[C@H]2Oc3ccc(NC(=O)NC(C)C)cc3CC(=O)N([C@@H](C)CO)C[C@H]2C)cc1` was tested, and the cytotoxicity call was “inactive”. For `C[C@H]1CN([C@@H](C)CO)C(=O)c2cc(NC(=O)Nc3cccc4ccccc34)ccc2O[C@H]1CN(C)Cc1ccc(C(=O)O)cc1`, the cytotoxicity call was “inactive”. With `CNC(=O)[C@@]12CCC3(CCN(C(=O)COC)CC3)[C@H]1CN(S(C)(=O)=O)C2` the cytotoxicity call was “inactive”. `Cc1cc(C(C)(C)C)c(O)c(C(C)(C)C)c1` was tested, and the cytotoxicity call was “active”. `COc1ccc(S(=O)(=O)N(C)C[C@@H]2Oc3ccc(NS(=O)(=O)c4c(C)noc4C)cc3C(=O)N([C@@H](C)CO)C[C@H]2C)cc1` was tested, and the cytotoxicity call was “inactive”. In the case of `C[C@@H]1CN([C@H](C)CO)S(=O)(=O)c2ccc(C#CC3(O)CCCC3)cc2O[C@@H]1CN(C)C(=O)Nc1ccccc1`, the cytotoxicity call is reported as “active”. `CC(C)NC(=O)N(C)C[C@H]1Oc2cc(C#Cc3cccc(F)c3)ccc2S(=O)(=O)N([C@@H](C)CO)C[C@H]1C` was tested, and the cytotoxicity call was “inactive”. For `COc1ccc(CN(C)C[C@H]2Oc3ccc(NC(=O)Nc4cccc5ccccc45)cc3C(=O)N([C@H](C)CO)C[C@@H]2C)cc1`, the cytotoxicity call was “inactive”. In the case of `CC(C)(C)NCC(O)COc1cccc2c1CC(O)C(O)C2` (stereo not given), the cytotoxicity call is reported as “inactive”. With `C[C@H](CO)N1C[C@H](C)[C@@H](CN(C)Cc2ccc(Oc3ccccc3)cc2)Oc2ccc(NS(=O)(=O)c3ccc(Cl)cc3)cc2CC1=O` the cytotoxicity call was “inactive”. `C[C@@H]1CN([C@H](C)CO)C(=O)c2cc(NC(=O)Nc3ccc(C(F)(F)F)cc3)ccc2O[C@@H](C)CCCCO[C@H]1CN(C)Cc1ccc2c(c1)OCO2` was tested, and the cytotoxicity call was “active”. `Cc1ccc(S(=O)(=O)Nc2ccc3c(c2)C(=O)N([C@H](C)CO)C[C@H](C)[C@H](CN(C)C(=O)Cc2ccccc2)OCCCC[C@H](C)O3)cc1` was tested, and the cytotoxicity call was “inactive”. `O=C(/C=N/O)Nc1ccccc1C(=O)O` was tested, and the cytotoxicity call was “inactive”. In the case of `C[C@H]1CN([C@@H](C)CO)C(=O)c2cccc(NC(=O)c3ccc(-c4nccs4)cc3)c2O[C@H]1CN(C)C(=O)NC1CCCCC1`, the cytotoxicity call is reported as “inactive”. In the case of `C[C@@H]1CCCCO[C@@H](CN(C)C)[C@H](C)CN([C@H](C)CO)C(=O)c2cc(NC(=O)Nc3cccc4ccccc34)ccc2O1`, the cytotoxicity call is reported as “inactive”. With `C[C@@H]1CN([C@H](C)CO)C(=O)c2cc(NS(=O)(=O)c3ccc(Cl)cc3)ccc2O[C@@H](C)CCCCO[C@@H]1CN(C)Cc1ccccc1` the cytotoxicity call was “inactive”. For `C[C@H]1CN([C@@H](C)CO)C(=O)c2cccc(NC(=O)C3CC3)c2O[C@H]1CN(C)S(=O)(=O)c1ccc(F)cc1`, the cytotoxicity call was “inactive”. For `COc1ccc(S(=O)(=O)Nc2ccc3c(c2)CC(=O)N([C@@H](C)CO)C[C@H](C)[C@@H](CN(C)Cc2ccncc2)O3)cc1`, the cytotoxicity call was “inactive”.
